PTEN del growth: growth suppression of PTEN-null HCT116, primary screen, cell-based, CellTiter-Glo; HCT116 PTEN-null viability, 60 h; active compounds read low; viability, % at 10 µM; hit rate 1.2% among 140,000;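 active means viability at or below a set limit, 4 SD under the median of all tested compounds, cut at about 3.7% in these data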;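 further: PTEN knockout HCT116 line with beta catenin targeted HCT116 as companion control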
p97 inhibitor: inhibitors of human p97 ATPase, primary screen, biochemical | Transitional endoplasmic reticulum ATPase (Homo sapiens), P55072 | recombinant p97 ATPase, Kinase-Glo ATP luminescence, 3 h | inhibition, % at 8 µM | hit rate 0.42% among 220,000 | AID 1481, 2009; in the data active means inhibition above about 15%;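 further: 0% = DMSO vehicle and 100% = wells lacking enzyme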
ROMK primary: ROMK potassium channel modulators, primary screen, cell-based, thallium flux, MLSMR library; ATP-sensitive inward rectifier potassium channel 1 (Homo sapiens), P48048; Tet-inducible ROMK, thallium flux fluorescence; actives lie on both sides; B-score at 10 µM; hit rate 2% among 130,000;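 active means signal ratio slope over the read window, or its plate-corrected B-score, at least 3 SD from the plate mean, either direction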;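 further: B-score of the F/F0 ratio slope over 7 to 12 s after thallium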
Target sequence (P48048 whole entry, looked up): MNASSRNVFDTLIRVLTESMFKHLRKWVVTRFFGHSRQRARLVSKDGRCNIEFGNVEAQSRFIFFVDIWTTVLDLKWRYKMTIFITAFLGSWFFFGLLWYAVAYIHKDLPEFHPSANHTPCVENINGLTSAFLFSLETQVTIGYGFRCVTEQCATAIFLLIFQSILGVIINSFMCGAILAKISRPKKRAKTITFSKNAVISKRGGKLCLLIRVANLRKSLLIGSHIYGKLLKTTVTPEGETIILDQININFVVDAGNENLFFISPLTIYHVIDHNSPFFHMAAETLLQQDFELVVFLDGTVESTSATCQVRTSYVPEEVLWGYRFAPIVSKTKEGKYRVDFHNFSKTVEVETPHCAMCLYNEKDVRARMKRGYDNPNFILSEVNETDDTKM
HCT116 bCat-KO: primary screen for growth suppressors in beta-catenin knockout HCT116 cells (colon tumor, human). viability, % at 10 µM. HCT116 beta-catenin knockout viability, CellTiter-Glo, 60 h; active compounds read low. hit rate 1.5% among 140,000;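 active means viability at or under a set limit, the compound median less 4 SD, cut at about 6% in these data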;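 further: 0% = Hyamine 1622 control at 20 µM and 100% = untreated cell control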
INS promoter inh: inhibitors of insulin promoter-driven GFP, primary screen, imaging, TRM-6 cells (human fetal islet line), eGFP reporter, cell count | inhibition, % at 2 µM | hit rate 0.9% among 130,000 | reporter expression induced with tamoxifen | AID 1273, 2008;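 active means inhibition above the mean plus 3 SD, with well images judged a real hit on visual review, cut at about 60% in these data, passing the limit was not always enough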
L major viab: Leishmania major promastigote growth inhibition, primary screen; Leishmania major promastigotes, resazurin fluorescence viability; inhibition, % at 10 µM; hit rate 9% among 200,000; in the data active means inhibition above about 50%;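 further: promastigotes grown with compound for 44 hours at 28 °C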
An asterisk follows results filed as active; ? = inconclusive; / = not tested or not shown. This is a sample that favours compounds with a hit; in the whole collection about 10% have one here.

SMILES | PTEN del growth | p97 inhibitor | ROMK primary | HCT116 bCat-KO | INS promoter inh | L major viab
Cc1ccc(S(=O)(=O)Nc2cc(C(=O)NCCN(C)C)ccc2N2CCCCC2)cc1 | 70 | -1 | / | 69 | / | 87*
CC(C)c1nc2ccc(NC(=O)C3CCCCC3)cc2[nH]1 | 94 | 2 | / | 94 | -40 | 5
c1cnc(N2CCN(Cc3ccc4c(c3)OCO4)CC2)nc1 | 103 | 3 | / | 103 | -314 | -7
O=C(N/N=C/c1ccc(N2CCOCC2)cc1)c1ccccc1OCCOc1ccccc1 | / | 2 | -0.7 | / | / | 61*
COC(=O)C1=C(C)N(CC2CC2)C(=O)N[C@H]1c1ccc(Br)cc1 | 74 | 0 | -0.65 | 73 | -10 | 4
O=C(NCc1ccc2c(c1)OCO2)C1CCCN1C(=O)Nc1ccc(F)cc1 (centres undefined) | 107 | -7 | / | 94 | / | 92*
COc1ccccc1NC(=O)c1ccc(S(=O)(=O)N2CCCC2)cc1 | 96 | 1 | / | 92 | / | 12
Cc1nc(Nc2ccc(S(=O)(=O)N3CCCCC3C)cc2)c2nnn(Cc3ccccc3)c2n1 (centres undefined) | 51 | -3 | -0.082 | 51 | 12 | 90*
Cc1cc(C)c(NC(=S)N(CCCN2CCN(C)CC2)Cc2cccs2)c(C)c1 | / | -3 | 0.022 | / | 7 | 18
CCN(Cc1ccccc1)c1ccc(/C=N/NC(=S)NC(C)C)cc1 | 40 | 3 | -0.14 | 51 | 40 | 43
C=CCc1ccccc1OCC(O)CN1CCN(c2ccccc2F)CC1 (centres undefined) | 89 | 4 | / | 96 | 16 | 69*
CCCCOC(=O)/C(=C\c1ccc([N+](=O)[O-])o1)NC(=O)c1ccccc1 | 82 | 1 | / | 85 | 7 | 83*
O=C1CCCN1c1nccs1 | / | 2 | -0.2 | / | 36 | 0
Cc1snc(S(=O)(=O)/C(C#N)=N/Nc2cccc(C(F)(F)F)c2)c1C#N | 93 | 3 | 1.2 | 110 | 75* | -9
CCC(C)(C)c1ccc(OCCCC[n+]2ccccc2)c(C(C)(C)CC)c1 | / | 0 | -3.7* | / | -56 | 100*
Cc1c(C(=O)NCc2ccccc2)c(-c2ccccc2)nn1-c1ccccc1 | 91 | -6 | / | 99 | -107 | 86*
O=c1c2c(-c3ccccc3)csc2nc2c3ccccc3c(NCCN3CCOCC3)nn12 | / | 8 | -1 | / | -191 | 100*
COc1cccc(CNC(=O)C(c2ccc(Cl)cc2)C(C)C)c1 (centres undefined) | 70 | 1 | 1.3 | 80 | -8 | 57*
O=C(CSc1nc2c(sc3ccccc32)c(=O)n1CCCN1CCCC1)NCc1ccco1 | / | -1 | -0.84 | / | 0 | 95*
CC(C)c1ccccc1-n1c(SCc2cc(=O)oc3ccc4ccccc4c23)nnc1-c1cccnc1 | 60 | 0 | / | 67 | / | 54*
CCN(c1ccccc1)S(=O)(=O)c1cc(C(=O)Nc2ccc(F)c(F)c2)ccc1F | 3.4* | 3 | / | 4.5* | / | 27
O=S(=O)(NCc1ccccc1Cl)c1cccs1 | / | 5 | 0.45 | / | 44 | -1
O=C(O)CCNc1nc(-c2ccccc2)nc2ccccc12 | 99 | 4 | / | 98 | 7 | 12
COc1ccccc1CN1CCCC(C(=O)N2CCCCC2)C1 (centres undefined) | / | 3 | / | / | / | /
Cc1ccc(Nc2cc(C)nc(N3CCOCC3)n2)c(C)c1 | 87 | -2 | / | 76 | -18 | 76*
SMILES | PTEN del growth | p97 inhibitor | ROMK primary | HCT116 bCat-KO | INS promoter inh | L major viab
COc1ccccc1CN1CCCC(C(=O)N(C)Cc2ccccc2)C1 (centres undefined) | 63 | 4 | / | 66 | -33 | 52*
Cc1cc(Cl)c(OCCCn2cncn2)c(Br)c1 | 98 | 1 | / | 93 | 58 | 2
CS(=O)(=O)n1nc(OC(=O)c2cccc3ccccc23)cc1N | 87 | 11 | -2.1 | 78 | 29 | -6
CC[n+]1c(/C=C(/C)SC)sc2ccccc21 | 39 | 2 | / | 35 | / | 83*
CN(C)CCCNC(=S)N1CCn2c(nc3ccccc32)C1 | 98 | -2 | / | 85 | 20 | 51*
Cc1cc(Cl)ccc1NC(=O)CCC(=O)N/N=C/c1cc([N+](=O)[O-])ccc1O | / | -8 | 0.02 | / | / | 92*
COC(=O)c1oc2ccccc2c1NC(=O)CN1CCCC1 | 94 | 5 | / | 95 | / | -7
COc1ccc(NC(=S)N2CCNC(=O)C2CC(=O)Nc2cccc(Cl)c2C)cc1 (centres undefined) | 90 | -6 | -0.69 | 94 | 31 | 52*
c1ccc(-c2cc(-c3nnc4n3N=C(c3ccc5ccccc5c3)CS4)[nH]n2)cc1 | 1.9* | 1 | / | 6 | 4 | 55*
CCn1c2ccccc2c2cc(CN3CCN(S(C)(=O)=O)CC3)ccc21 | 72 | 0 | / | 73 | 13 | 68*
O=C(NCc1ccccc1)C(Cc1ccccc1)NS(=O)(=O)c1cccc2nsnc12 (centres undefined) | 101 | 2 | -1.1 | 86 | -73 | 93*
COc1ccc(NC(=O)OCCn2c([N+](=O)[O-])cnc2C)cc1 | 100 | 3 | / | 94 | 20 | 54*
Cc1ccc(NC(=O)CN2C(=O)/C(=C3\SC(=S)N(C4CCS(=O)(=O)C4)C3=O)c3ccccc32)cc1 (centres undefined) | 52 | -1 | / | 54 | / | 91*
Cc1nc2ccccc2n1S(=O)(=O)c1ccc(Br)cc1 | 91 | 0 | -0.97 | 86 | 32 | 70*
Cc1nn2c(-c3ccc(Cl)cc3Cl)nnc2s1 | 94 | 3 | / | 98 | / | 3
COc1ccc(C2C3=C(CC(C)(C)CC3=O)Oc3ncn(Cc4ccccc4)c(=N)c32)cc1 (centres undefined) | 45 | -6 | -0.5 | 52 | -3 | 63*
O=S(=O)(c1ccc(Cl)cc1)N(CCCN1CCOCC1)Cc1cccs1 | / | 3 | -0.4 | / | 29 | 68*
Cc1ccccc1C(=O)NC(C(=O)Nc1nc2c(s1)CCCC2)C(C)C (centres undefined) | 84 | -1 | / | 82 | -38 | 50*
CCc1ccc(OCC(=O)NC(C)(C)C)cc1 | 88 | -5 | 0.2 | 100 | -26 | 63*
COc1ccc(C(=O)O)cc1F | 96 | 3 | 0.095 | 107 | 79* | -3
COc1ccc(OCCNC(=S)Nc2cccc3ccccc23)cc1 | 101 | -7 | / | 85 | 19 | 3
Cc1ccc(S(=O)(=O)/N=C(\c2ccccc2)N(C)S(=O)(=O)c2ccccc2)cc1 | 101 | 7 | -0.25 | 100 | -45 | 63*
O=C1C2CCCCC2C(=O)N1c1ccc(NC2CCCCC2)c([N+](=O)[O-])c1 (centres undefined) | 90 | 3 | -0.022 | 84 | 11 | 52*
CCC1N=C(SC)NC(C)=C1C(=O)c1ccccc1 (centres undefined) | / | -4 | 0.046 | / | -6 | 15
C=CCNc1ncnc2c1[nH]c1ccc(C)cc12 | 58 | 3 | / | 54 | ? | 83*
Cc1ccc(NC(=S)N2CCOCC2)cc1 | 103 | 9 | / | 94 | 13 | -4

Bioassay records from PubChem.
